SMILES strings stand for the structures. Out of some 48,000 compounds screened, about 13,000 (27%) showed an effect of 50% or more. This is one part of the list.

In the assay the test system is Wolbachia pipientis. Nature of the assay: Anti-Wolbachia Cell-Based Screen. It is filed as functional. Also noted: scale not given: in the data most compounds retested in dose-response had high values. The conditions noted are these: 5 µM.
Regarding `Cc1nc(CCN)cc(N2CCC(O)(c3ccc(Cl)cc3)CC2)n1`, the “Percent Effect” value is reported as -10.13%.
As for `Cc1[nH]c2ccccc2c1-c1ccnc(NCCN2CCOCC2)n1`, the figure is 0.04004%; as for `Cc1ccc(CN(C(=O)NCCNC(=O)c2cccnc2)C(C)C)o1`, -0.6443%; as for `CCOc1ccc(CC(=O)N2CCCC2c2cc(C)on2)cc1` (stereo unspecified), 5.942%.
As for `Cc1cc(C)c(CNC(=O)NCC(O)COc2ccccc2)c(=O)[nH]1` (stereo unspecified), the figure is -7.857%.
As for `CCn1ccnc1CN1CCCN(C(=O)c2ccc(C#N)cc2)CC1`, the figure is -7.951%; as for `Cc1cccc(C)c1CN1C(=O)CC2(CCSC2)C1=O` (stereo unspecified), -6.047%; as for `O=C(C1CC1)N1CCCC(c2nc(O)cc(-c3ccncc3)n2)C1` (stereo unspecified), 87.21%.
As to `COC(=O)c1ccc(C2CC(=O)Oc3cc(C)[nH]c(=O)c32)cc1` (stereo unspecified), the “Percent Effect” value amounted to -3.935%.
Regarding `CC(C)n1cccc1C(=O)N1CC[C@@H](NC(=O)c2ccccn2)[C@H](O)C1`, the “Percent Effect” value was found to be 9.129%.
As for `CCc1nc(NS(=O)(=O)c2cc(C)ccc2F)no1`, the figure is 7.249%.
As for `CNC(=O)CC1CCN(Cc2nc(-c3cccc(Cl)c3)oc2C)CC1`, the figure is -0.6077%; as for `Cc1oc(C)c(C(=O)NCc2ccccn2)c1C`, -10.25%; as for `CC(C)Nc1cc(N2CCC(n3cc(C4CC4)nn3)CC2)ncn1`, 77.15%.
As for `COc1ccc2nnc(CCC(=O)Nc3nc4c(s3)CCCCC4)n2n1`, the figure is 106.8%; as for `COc1cc2c(cc1-c1nc3c(cnn3C)[nH]1)OCO2`, 9.432%.
Consider `Cc1cccc(CN2C[C@@H]3OCCN(CC(=O)N(C)C)[C@@H]3C2)c1.O=C(O)C(F)(F)F`, for which the “Percent Effect” value is 97.29%.
In the case of `CCN(c1ccccc1C(=O)O)S(=O)(=O)c1cccc2cccnc12`, the “Percent Effect” value is recorded as -1.145%.
As for `CNC(=O)CCC(=O)N1CCOC(c2ccc3cc(OC)ccc3c2)C1` (stereo unspecified), the figure is 9.004%.
As for `CCNC(=O)NC(=O)C(C)N1CCCc2cc(OC)ccc2C1` (stereo unspecified), the figure is -0.429%; as for `O=C(CC1CC1)N1CCC2(CC1)CN(c1ncc(F)cn1)CCO2`, -18.12%.
As for `O=C(c1ccncc1)N1C[C@@H]2CC[C@H](C1)N(C(=O)C1CCCC1)C2`, the figure is 23.43%.
Consider `COCCN1CCCC2(CCN(c3nccnc3N(C)C)C2)C1=O` (stereo unspecified), for which the “Percent Effect” value was determined as -5.787%.
As for `Cn1ncc2c1C(COCC1CC1)CN(Cc1ccco1)C2` (stereo unspecified), the figure is -0.8913%.
As for `Cc1ccc(CN2CCc3onc(C(=O)NCCN(C)C)c3C2)o1.O=C(O)C(F)(F)F.O=C(O)C(F)(F)F`, the figure is 74.07%.
As for `O=C(CS(=O)(=O)c1cccc[n+]1[O-])NC1CCCc2ccccc21` (stereo unspecified), the figure is 4.468%; as for `CCN(CC1CN(Cc2ncc(C)o2)CCO1)c1cccnn1` (stereo unspecified), 0.3637%.
`Cc1nc(CN2CCCCC2Cn2cccn2)nc2ccccc12` (stereo unspecified): the “Percent Effect” value came out at -7.431%.
As for `CC(C)Sc1ncccc1C(=O)NCc1cccc(N(C)C)c1`, the figure is 97.33%; as for `Cc1nc2cc(=O)[nH]n2c(C)c1CC(=O)NC(C)C`, 6.511%; as for `O=C(N1CCOCC1)N1CCN(c2ccncc2Cl)CC1`, -18.06%.
Consider `CC(c1ccccc1)n1c(SCC(=O)O)nnc1-c1ccn[nH]1` (stereo unspecified), for which the “Percent Effect” value is -4.886%.
In the case of `Cc1occc1C(=O)N1CC[C@@H](N2CCOCC2)[C@@H]1Cc1ccccc1`, the “Percent Effect” value was 5.558%.
As for `COCc1nc2cc(NCc3ccncc3)ccc2o1`, the figure is 5.074%; as for `Cl.O=C(NC[C@@]1(COc2cnccn2)C[C@@H](O)[C@@H](O)C1)C1CCOCC1`, -6.345%.
`Cc1nn(Cc2ccc(C(=O)NCCCN3CCCC3=O)o2)c(C)c1Cl`: the “Percent Effect” value is given as 113%.
As for `O=C([C@H]1CCCO1)N1CCc2ncnc(C3CC3)c2CC1`, the figure is 109.2%; as for `Cc1cc2cccc(C(=O)N3CC[C@@H](N)[C@H](O)C3)c2o1`, -9.123%; as for `Cc1ccccc1C(=O)N1CCOCC1CN(C)C.O=CO` (stereo unspecified), -21.7%.
As for `CCC(=O)N1CCCC(C(=O)N2CCN(c3cnn(C)c(=O)c3)CC2)C1` (stereo unspecified), the figure is 6.032%; as for `CN1N=C(c2nc(Cc3cccc(Br)c3)no2)CCC1=O`, -6.645%; as for `Cc1csc(N2CCCN(C(=O)c3c(C)oc(C)c3C)CC2)n1`, 12.08%.
As for `O=C(O)COc1ccc(CN2CCCC(CCc3ccccc3)C2)cc1` (stereo unspecified), the figure is 98.9%; as for `Cc1noc(C)c1CN1CCc2ncnc(-c3cccnc3)c2CC1.O=C(O)C(F)(F)F.O=C(O)C(F)(F)F`, 104.6%; as for `CCn1c(C(=O)N2CCN(C(=O)COC)CC2)cc2ccccc21`, -7.431%.
As to `Cc1cc(NC(N)=O)ccc1C(=O)N(C)C`, the “Percent Effect” value is 10.57%.
As for `O=C(Cn1ccc(=O)cc1)N1C[C@H]2CC[C@@H]1CN(c1ncccn1)C2`, the figure is -6.945%; as for `O=C(Cc1cccc(Cl)c1)Nc1cnccc1SCCCO`, 7.035%; as for `O=C(CCc1ccco1)N1CCCN(Cc2cscn2)CC1`, 110.3%.
`O=C(NC[C@]1(O)CCN(Cc2ccsc2)C[C@H]1O)c1c[nH]cn1`: the “Percent Effect” value is reported as 99.16%.
As for `CCc1noc(CNCC2CCCN2c2cccnn2)n1` (stereo unspecified), the figure is 129.4%.
As for `OCCOc1ccc(NCc2cccc3cccnc23)cn1`, the figure is -13.71%; as for `Cc1ccnc2c1NC(=O)CN2C(=O)CCc1cccs1`, 21.37%; as for `CN(C)CCN1CCc2c(nnn2C)C1COCc1ccccc1.O=C(O)C(F)(F)F.O=C(O)C(F)(F)F` (stereo unspecified), 6.935%.
For `c1cc(CN2CCc3cncnc3C2)c2c(c1)OCCO2`, the “Percent Effect” value stood at 51.63%.
On to `Cc1ccc2c(c1)c(CNC(=O)C1CC(=O)N(CCN(C)C)C1)nn2C` (stereo unspecified), for which the “Percent Effect” value is reported as 14.04%.
As for `CN1CCCC1CCn1ccnc1-c1ccc2ccccc2n1` (stereo unspecified), the figure is -11.7%.
As for `NC(=O)C1CCN(CC(=O)NCCc2c(F)cccc2F)CC1`, the figure is -5.279%; as for `NC(=O)CN1CCC(c2cc(C(F)(F)F)n3ccnc3n2)CC1`, 134.1%.
As for `Cc1cccc(N2CCC3(CCCN3Cc3c(C)nn(C)c3C)CC2)n1`, the figure is 12.41%.
In the case of `COc1cccc(CC(=O)N2CCN(c3cccc(C)c3)C(C)C2)c1` (stereo unspecified), the “Percent Effect” value is 0.04468%.
As for `Cc1nc2n(n1)CC(NCCCc1nc(-c3cccs3)no1)CC2` (stereo unspecified), the figure is -18.09%; as for `CC(=O)N1CCO[C@@H]2CN(S(=O)(=O)c3cccnc3)C[C@@H]2C1.O=C(O)C(F)(F)F`, 105.8%; as for `CC(NC(=O)N(C)Cc1ccsc1)c1ccc2c(c1)OCO2` (stereo unspecified), -7.719%.
In the case of `COc1cccc(CC2CN(C(=O)c3ccnn3C)CCO2)c1` (stereo unspecified), the “Percent Effect” value was 14.16%.
As for `c1ccc2c(c1)CCN(c1ncnc3sc4c(c13)CCNC4)C2`, the figure is -22.34%.
